Screens deposited in PubChem BioAssay by National Center for Advancing Translational Sciences (NCATS).
A selection: hits, their analogues and other compounds. The true share with any hit is near 2.9%.
PTAP TSG101 blk: blocks PTAP/TSG101 interaction to inhibit HIV-1 budding; 340,000 tested, under 10 active; AID 493005; Fluorescence polarization, FITC-PTAP peptide / Tsg101 binding; Potency, µM (doses to about 115 µM), hits mostly inhibitors; active = well fitted inhibition curve with a large enough effect in the main read-out, with a control signal flat, not every such curve was filed as active; inconclusive = small, poorly fitted or top-dose-only effect, or effect the other way, or a change in a side signal; inactive = no such curve, though single readings can be large or run the other way
Target sequence (Q99816 whole entry, looked up): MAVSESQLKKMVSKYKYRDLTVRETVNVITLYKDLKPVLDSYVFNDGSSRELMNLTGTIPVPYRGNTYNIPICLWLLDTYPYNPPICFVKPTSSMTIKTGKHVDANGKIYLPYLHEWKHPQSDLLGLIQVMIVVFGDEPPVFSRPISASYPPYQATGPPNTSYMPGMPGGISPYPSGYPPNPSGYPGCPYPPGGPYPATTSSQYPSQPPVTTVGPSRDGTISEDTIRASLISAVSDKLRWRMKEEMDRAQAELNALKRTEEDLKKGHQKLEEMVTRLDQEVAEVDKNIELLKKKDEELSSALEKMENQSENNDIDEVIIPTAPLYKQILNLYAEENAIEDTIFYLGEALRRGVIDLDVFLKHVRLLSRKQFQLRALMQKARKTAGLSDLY
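Tsg101 binding domain (10 uM final) was mixed with compound and a FITC-labeled PTAP peptide (50 nM final) in HEPES pH 7.5 buffer with NaCl, Tween 20, EDTA and TCEP; fluorescence polarization was read after 20 min at r.t.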
D3 ag: activates the human D3 dopamine receptor; AID 652048; D3R DiscoveRx beta-arrestin cells, luminescence, 90 min; P35462; max activation, %; hit rate 0.58% among 410,000; in the data active = max activation above about 30%
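Agonist-mode cell screen: cells plated at 1500/well and incubated overnight at 37 °C, then exposed to library compounds for 90 min at 37 °C. Detection reagent was added for 30–60 min at room temperature, and luminescence was read.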
Rango release inh: inhibition of RanGTP-driven Rango-importin beta dissociation; O95149+P62826; Biochemical FRET Rango-importin beta, RanGTP-induced dissociation; Potency, µM (doses to about 46.1 µM); hit rate 0.071% among 340,000; AID 540253; also: nearly all actives have a fitted effect of over 45% in size
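Rango FRET biosensor (snurportin-1 IBB flanked by N-terminal EYFP and C-terminal CFP10) at 0.1 uM, with 0.25 uM importin beta in PBS, 1mM DTT, 0.02% Tween-20, 0.1% BSA. 0.6 uM Ran, 2mM GTP and 0.2 uM RCC1 were then added for 45 min at room temperature. Inhibition read as loss of FRET rise.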
MmCpn inh: M. maripaludis TRiC chaperonin inhibition | purified Mm-Cpn ATPase, ADP Transcreener TR-FRET | Potency, µM (highest dose often 76.9 µM), actives largely listed as inhibitors | hit rate 0.031% among 330,000 | AID 504842; active = well fitted inhibition curve with a large enough effect; inconclusive = small, poorly fitted or top-dose-only effect; also: nearly all actives have a fitted effect of over 80% in size
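Eu-cryptate anti-ADP/ADP-d2 competition gives a ratio inversely related to ADP. Enzyme at 25 nM was pre-exposed to compound for 10 min, then given 10 uM ATP for 30 min, 37°C throughout.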
DRD3 antagonist: blocks the human D3 dopamine receptor | hit rate 2.5% among 360,000 | max response, negative = inhibition, % | AID 652054 | P35462 | D3R cells, DiscoveRx beta-arrestin luminescence, antagonist mode; hits give low values; in the data active = max response below about -50%; inconclusive = no clear call, values can overlap the other calls
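Cells plated overnight at 1500 cells/well, then exposed to library compounds with dopamine controls for 90 minutes at 37 degrees C. DiscoveRx reagent added for 30–60 minutes at room temperature; luminescence read, quantitative HTS format.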
Rango complex inh: Rango-importin beta binding inhibition; hit rate 0.031% among 340,000; Potency, µM (doses to about 92.2 µM); AID 540263; Q14974; Rango CFP/YFP FRET sensor + importin beta, 45 min; also: nearly all actives have a fitted effect of over 15% in size
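FRET biosensor Rango (snurportin 1 IBB between N-terminal EYFP and C-terminal Cerulean), 50 nM in PBS/1 mM DTT/0.02% Tween-20/0.1% BSA, preincubated 5 min RT with compound; 0.125 microM importin beta added, 45 min RT, CFP/YFP FRET ratio read.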
A number is an active result; . = inactive; ? = inconclusive; / = not tested or not shown; ! = not active in a repeat. Unless noted, calls follow the shape of the full dose curve.

SMILES	PTAP TSG101 blk	D3 ag	Rango release inh	MmCpn inh	DRD3 antagonist	Rango complex inh
Cn1c(C(=O)N2CCN(Cc3ccc4c(c3)OCO4)CC2)cc2sccc21	.	.	.	.	-96.1	.
Brc1ccc(OCCOCCN2CCOCC2)cc1	.	.	.	.	.	.
COc1cccc(CNC(=O)CCC2CCCN(C(=O)c3cccc(Cl)c3)C2)c1 (stereo not given)	.	41.8	.	.	.	.
COc1ccc(C(CNC(=O)c2ccc(S(=O)(=O)N(C)C)cc2)N(C)C)cc1 (stereo not given)	.	.	.	.	.	.
COc1ccc(CNC(=O)CCc2c(C)c3cc4c(C)c(C)oc4cc3oc2=O)cc1	/	.	/	/	/	/
CCOC(=O)c1ccccc1NC(=O)CN(c1cc(C(F)(F)F)ccc1Cl)S(C)(=O)=O	/	.	/	/	/	/
CCN(c1ccccc1)S(=O)(=O)c1ccc(C(=O)NCC(=O)Nc2ccc(F)c(F)c2F)cc1	.	.	.	.	-96.9	?
CC1(C)c2ssc(=S)c2-c2ccccc2N1C(=O)c1ccco1	.	.	.	.	.	.
CCc1ccc(S(=O)(=O)c2c[nH]c3cc(OC)c(OC)cc3c2=O)cc1	/	.	/	/	/	/
Cc1c(C(=O)O)c(O)cc2c1C(=O)c1c(O)c([C@@H]3O[C@H](CO)[C@@H](O)[C@H](O)[C@H]3O)c(O)c(O)c1C2=O	?	.	.	.	-83.8	?
CCN(CC)S(=O)(=O)c1ccc(N=Nc2c(C)[nH]n(C(N)=S)c2=O)cc1	.	.	.	.	-93	.
CSCCC(NC(=O)c1cccc([N+](=O)[O-])c1)c1nc2ccccc2[nH]1 (stereo not given)	.	.	.	.	-53.5	.
CC(C)(C)C(=O)Cn1ncc(Cl)c(Cl)c1=O	.	.	.	.	.	.
COc1ccc(S(=O)(=O)Nc2cc(C)cc(C)n2)c2ccccc12	.	.	.	.	.	.
COc1ccc(CCNCC(=O)Nc2ccc(C)c(S(=O)(=O)N(C)C)c2)cc1	.	.	.	.	-52	.
Cc1cccc(C(=O)Nc2ccccc2C(=O)NCc2ccco2)c1	.	.	.	.	.	.
CCOc1cc(CC(=O)N[C@@H](CC(C)C)c2ccccc2N2CCCCC2)ccc1C(=O)O	.	96!	.	.	.	.
O=C(NCCNC1CCC(c2ccccc2)CC1)c1cccs1 (stereo not given)	.	.	.	.	-54.5	.
CCOC(=O)c1c(S(=O)(=O)NCC2CCN(CCc3cccs3)CC2)c(C)n(C)c1C	.	.	.	.	-83.4	.
Cc1cccc(C)c1-n1nnnc1C(c1ccnc2ccccc12)N1CCCC1 (stereo not given)	/	.	/	/	-56	/
Cc1cc(C(=O)NCCN2CCN(c3cccc(Cl)c3)CC2)n(-c2ccccc2)n1	.	.	.	.	?	.
COc1cnc(-c2ccccn2)nc1Sc1ccc(Cl)cc1	.	.	.	.	-99.2	.
Fc1ccccc1N1CCN(Cc2cc(-c3ccccc3)on2)CC1	.	.	.	.	-88	.
C[C@]12O[C@H](C[C@]1(O)CO)n1c3ccccc3c3c4c(c5c6ccccc6n2c5c31)CNC4=O	/	.	/	/	/	/
Cc1ccc(Nc2c(-c3cccs3)nc3nc(C)cc(C)n23)cc1	/	.	/	/	/	/
SMILES	PTAP TSG101 blk	D3 ag	Rango release inh	MmCpn inh	DRD3 antagonist	Rango complex inh
CCOc1cccc(CC(=O)N2CCc3c([nH]c4ccccc34)C2c2ccccc2)c1OCC (stereo not given)	/	.	/	/	/	/
Cc1ccc(-c2nc3ccc(C)cn3c2Cc2ccsc2)cc1	/	.	/	/	.	/
Cc1ccc(NC(=O)CN2CCCN(Cc3cc(C)ccc3C)S2(=O)=O)c(Cl)c1	/	.	/	/	/	/
CCc1ccccc1OCc1nc2ccc(S(=O)(=O)N3CCOCC3)cc2[nH]1	.	.	.	.	-56.2	?
NNC(=O)CN1C(=O)Nc2ccc(Br)cc2C1c1ccccc1 (stereo not given)	.	.	?	.	.	.
c1csc(C2Nc3cccc4cccc(c34)N2)c1	.	.	.	.	-70	.
CCn1c(CNC(=O)C23CC4CC(CC(C4)C2)C3)nnc1SCC(=O)Nc1ccccc1	/	.	/	/	/	/
